Source: PubChem
Sampled rows, rich in hits. Any-hit rate of the full collection: about 6%.
D3 antag = blocks the human D3 dopamine receptor. P35462. D3R cells, DiscoveRx beta-arrestin luminescence, antagonist mode; stronger effect = lower value. max response, negative = inhibition, %. 360,000 compounds, 2.5% hits; in the data active = max response below about -50%; inconclusive = no clear call, values can overlap the other calls; also: % is scaled to controls: 0 for no effect and ±100 for the full control effect
Target sequence (P35462 whole entry, looked up): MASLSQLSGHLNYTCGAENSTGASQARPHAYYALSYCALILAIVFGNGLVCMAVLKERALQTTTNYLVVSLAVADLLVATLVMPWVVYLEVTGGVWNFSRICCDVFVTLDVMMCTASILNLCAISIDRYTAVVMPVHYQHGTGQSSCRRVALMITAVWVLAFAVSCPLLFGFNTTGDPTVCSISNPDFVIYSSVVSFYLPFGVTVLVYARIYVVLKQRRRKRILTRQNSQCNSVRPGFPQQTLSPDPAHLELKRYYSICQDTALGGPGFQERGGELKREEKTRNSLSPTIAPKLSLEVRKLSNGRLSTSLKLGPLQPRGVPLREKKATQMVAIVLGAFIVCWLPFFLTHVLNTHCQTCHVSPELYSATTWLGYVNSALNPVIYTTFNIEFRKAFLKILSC
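Cells expressing the human receptor were seeded at 1500 cells/well, incubated overnight at 37 degrees C in 5% CO2, then exposed to library compounds with dopamine controls for 90 minutes at 37 degrees C before luminescent detection.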
D1 agonist = agonists of human D1 dopamine receptor | P21728 | HEK293 T-REx D1 cells, calcium flux, agonist mode | activation, % at 2 µM | 360,000 compounds, 1% hits | AID 504660; in the data active = activation above about 30%; also: 0% is about no effect
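Agonism was scored from calcium flux recorded over 180 s (1 read/s) after pintool compound addition, following a 10-cycle baseline. Cells were inducible force-coupled HEK293 TREx D1, plated overnight at 30 C and loaded with no-wash calcium dye.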
D1 antagonist = human D1 dopamine receptor antagonism | 360,000 compounds, 3.2% hits | HEK293 TREx D1 cells, calcium flux, dopamine EC80; stronger effect = lower value | activity change, negative = inhibition, % at 10 µM; in the data active = activity change below about -30%; also: % is scaled to controls: 0 for no effect and ±100 for the full control effect
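Tetracycline-induced HEK293 T-REx cells with force-coupled D1 receptor were loaded with a no-wash calcium dye. Compound was added after a 10 s baseline and read kinetically for 180 s; EC80 dopamine was then added and calcium flux followed another 180 s.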
D3 ag = activates the human D3 dopamine receptor; P35462; D3R DiscoveRx beta-arrestin cells, luminescence, 90 min; max activation, %; 410,000 compounds, 0.58% hits; in the data active = max activation above about 30%; also: 0% is about no effect
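Agonist mode: compounds and dopamine controls were applied to plated cells for 90 min at 37 degrees C after an overnight attachment at 1500 cells/well. Luminescent read-out followed 30 - 60 minutes at room temperature with DiscoveRx detection reagent.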
D1 potentiator = enhances dopamine response at the human D1 receptor | P21728 | HEK293 TREx D1 cells, calcium flux, dopamine EC20 potentiation | potentiation, % at 10 µM | 360,000 compounds, 0.036% hits | AID 504651; in the data active = potentiation above about 30%; also: 0% is about no effect
Numbers without * were called inactive; ? = inconclusive; . = not tested or not shown; ! = a repeat was not active.

SMILES	D3 antag	D1 agonist	D1 antagonist	D3 ag	D1 potentiator
Cc1ccc(S(=O)(=O)c2nc(S(C)(=O)=O)sc2N2CCCC2)cc1	5	1	10	-4	-1
CC1CCc2c(sc3ncnc(NCCN4CCOCC4)c23)C1 (stereo unspecified)	-71*	0	-16	-7	-5
CCOC(=O)N1CCC(NCCNC(=O)c2ccccc2Cl)CC1	?	3	7	-2	11
COc1ccc(-c2ccc(C3C(C#N)=C(N)Oc4n[nH]c(C)c43)o2)cc1 (stereo unspecified)	-5	32*	-33*	-9	-7
CC(C)CCOc1ccc(NC(=O)C2OC3OC(C)(C)OC3C3OC(C)(C)OC23)cc1 (stereo unspecified)	-10	-1	-43*	2	4
Cn1cccc1/C=N\NC(=O)Cc1ccc(Br)c2ccccc12	-2	4	6	2	-1
CCOc1ccc(-c2nc(CN3CCCC(C(=O)N4CCOCC4)C3)c(C)o2)cc1 (stereo unspecified)	2	7	0	-17	-5
Cc1cccc(N(CC(=O)NC2CCCC2)C(=O)CCCC(=O)Nc2ccccn2)c1	16	0	-34*	0	4
CCOc1ccc(CNC(=O)Cn2nc(C)c3nn(-c4ccc(Cl)cc4)c(C)c3c2=O)cc1OC	.	1	-23	8	-4
Cc1ccc(CN2CCN(/N=C/c3cc([N+](=O)[O-])ccc3Cl)CC2)cc1	-61*	-1	-1	-16	6
CN1CCN(C(=O)C2CCCN(S(=O)(=O)c3ccc(Cl)cc3)C2)CC1 (stereo unspecified)	0	6	0	-11	-9
CCC(=O)Nc1ccc(N2CCN(Cc3ccccc3)CC2)cc1	?	2	-13	-14	-2
O=C(COC(=O)c1cc(S(=O)(=O)NCc2ccccc2)ccc1O)NCc1ccccc1	16	2	-3	5	6
O=C(c1cnc2sccn2c1=O)N1CCc2ccccc2C1	-96*	2	-7	-19	1
O=C(CCc1c[nH]c2ccccc12)NCCc1ccc(Cl)cc1	3	0	-33*	2	0
CCOCCCNC(=O)c1ccc(N2CCOCC2)c(NS(=O)(=O)c2ccc(OC)cc2)c1	13	-1	7	3	-3
CCc1ccc(S(=O)(=O)Nc2cccc(-c3ccc(N4CCCCC4)nn3)c2)s1	.	-1	-8	-1	-1
Cc1ccc(-c2noc(CCC(=O)Nc3ccc(C)cn3)n2)cc1	-73*	0	4	-7	12
COc1ccc(CNS(=O)(=O)c2ccc3c(c2)C(C)(C)C(=O)N3C)cc1OC	.	1	0	4	-1
CC1=CC=CC2=NC(=O)CC(C)(C(=O)N(CC(=O)NC3CCCC3)c3ccc(F)cc3)N12 (stereo unspecified)	-9	1	-34*	3	-8
CC(C)C(NC(=O)CCNC(=O)c1ccccc1Cl)c1nc2ccccc2[nH]1 (stereo unspecified)	9	2	-17	2	4
O=S(=O)(CCNCCc1ccccc1)NC1CCCCC1	-84*	.	.	-42	.
O=C(NCCCn1ccnc1)c1cc(-c2ccc(Cl)cc2)nc2ccccc12	-13	-1	-39*	-17	-5
CCOc1ccc(NC(=O)c2oc3ccccc3c2NC(=O)c2cc3ccccc3o2)cc1	.	5	10	5	-2
CCCCN(C=O)c1c(CC)nc2c(OCc3ccc(Cl)cc3)cccn12	0	.	.	3	.
SMILES	D3 antag	D1 agonist	D1 antagonist	D3 ag	D1 potentiator
Cc1ccn2c(=O)c(NC(=O)c3cccs3)c(C)nc2c1	-14	4	15	-13	-3
CCOc1ccc(N2C(=O)N(Cc3c(F)cccc3Cl)c3ccccc3S2(=O)=O)cc1	.	4	-8	-12	1
COc1ccc(OCC(O)CN2CCCCC2)cc1 (stereo unspecified)	-8	4	-5	-12	3
CC(=O)N1CCCC(C)(C(=O)Nc2ccc3nc(C)ccc3c2)C1 (stereo unspecified)	-52*	.	.	4	.
C1=CCC(CN2CCN(C3CCCCCC3)CC2)CC1 (stereo unspecified)	?	2	-4	-17	-4
COc1cccc(NC(=O)N2CCC(NC(=O)c3ccco3)CC2)c1	-2	-1	21	8	-2
COc1ccc(N2CCN(CCCNC(=O)C3COc4ccc(OC)cc4C3)CC2)cc1 (stereo unspecified)	.	7	-16	7	-2
Cc1onc(-c2ccccc2)c1C(=O)Nc1sc2c(c1C#N)CCC(C)C2 (stereo unspecified)	15	5	4	32*	5
COc1ccccc1CNC(=O)Cc1ccc(C)cc1	8	-2	-14	3	-1
O=C(NCC1COc2ccccc2O1)c1ccc(F)c(S(=O)(=O)N2CCOCC2)c1 (stereo unspecified)	6	8	-10	-10	-1
COc1ccc(-n2c(-c3ccco3)nc3c(cnn3-c3ccccc3C)c2=O)cc1	0	2	-30*!	5	-9
Fc1cc(F)nc(NCc2ccccc2)n1	12	3	14	37*	1
Fc1ccccc1C1=NC(c2ccc(C(F)(F)F)cc2)=Nc2ccccc2N1	.	1	7	9	2
Cc1noc(C)c1S(=O)(=O)N1CCN(c2ccccc2Cl)CC1	-2	4	-19	-12	2
COC(=O)c1cc2ccccn2c2c(C(=O)OC)c(C(=O)OC)cc1-2	0	0	-16	7	6
CC1=CC2=NC(=O)/C(=C/c3coc4ccc(Cl)cc4c3=O)C(=N)N2O1	21	231*	-10	7	2
CN(C)CCCN(C(=O)c1ccc2ccccc2c1)c1nc2cc3c(cc2s1)OCO3	-23	36*	6	-12	-4
CS(=O)(=O)Nc1ccccc1C(=O)NCCSc1ccc(Cl)cc1	?	16	-32*	-24	-7
c1cncc(-c2nn3c(Cn4nnc5ccccc54)nnc3s2)c1	19	3	7	51*	0
CCOc1ccc(S(=O)(=O)c2cc3cccc(OCC)c3oc2=O)cc1	.	2	-7	-4	-3
CC(C)(C)C(=O)NC(n1cnc2c(N3CCOCC3)ncnc21)C(Cl)(Cl)Cl (stereo unspecified)	-10	0	-34*	-6	-5
CC(C)OCCCNC(=O)Cn1ncc2c(=O)oc3ccccc3c21	0	5	-4	3	2
CC(C)(C)c1ccc(/C=C(\c2nc3ccccc3[nH]2)S(=O)(=O)c2ccccc2)cc1	-66*	.	.	-10	.
COc1cccc(/C=C2\SC(=O)N(CCC(=O)NNC(=O)c3ccccc3Cl)C2=O)c1	16	7	5	57*	-7
Cc1cc(Cl)ccc1NC(=O)Cn1nc(C)c2c(C)n(-c3ccccc3)nc2c1=O	.	1	-7	-5	-1
Cc1cccc(C)c1NC(=O)c1c[nH]c2ccccc12	2	0	-48*	-7	-11
